# According to PubChem BioAssay AID1986 (Sanford-Burnham Center for Chemical Genomics, 2009):
# Values joined by “and” are separate entries in the source; they are usually repeats but may differ in a detail not shown here. Equal values may be shown once. About 890 (0.31%) of roughly 290,000 compounds were called active. The sample holds actives, similar compounds and a random draw of the others, so the mix is not that of the screen. No stated cut-off is given here; in the data, active means inhibition mostly above about 52% (no sharp cut-off); inactive means mostly below about 76%. More than one record can exist for a structure, and the calls need not agree.
# Experiment: inhibitors of HIV fusion peptide binding, primary screen, biochemical, uHTS, fluorescence dequenching (AID 1986)
# Conditions: cell-free peptide binding, 30 min, stronger effect = higher value
# [1] = measured here: repeat confirmation average inhibition, at 18.6 µM
Structure (SMILES),inhibition (at 20 µM),inhibition [1] [%]
O=C(CN1CCC(Cc2ccccc2)CC1)N1CCc2ccccc2C1,0.8% (inactive),–
Cc1coc2cc3oc(=O)c(CCC(=O)N4CCC(C(=O)O)(c5ccccc5)CC4)c(C)c3cc12,3.7% (inactive),–
COc1cc2c(cc1O)CC[n+]1cc3c(OC)c(OC)ccc3cc1-2,0.6% (inactive),–
Nn1c(SCc2cccc(Br)c2)nnc1-c1cccnc1,-2% (inactive),–
COc1ccc(OC)c(CN2CCN(S(=O)(=O)c3ccc(NC(C)=O)cc3)CC2)c1,-1.6% (inactive),–
CSC1=NSC2=NC(=O)/C(=C\c3cccs3)C(=N)N12,45.4% (inactive),–
COc1ccc(O)c(C(=O)c2cnc3nc4ccccc4n3c2)c1,28.4% (inactive),–
Cc1nonc1NC(=O)CSc1cn[nH]n1,-0.1% (inactive),–
O=C(OC1CCCCC1)c1ccc2c(c1)C1C=CCC1C(C(=O)O)N2 (stereo unspecified),56.1% (active),–
O=C(O)c1c2c(nc3ccccc13)/C(=C/c1ccc(O)cc1)CCC2,6.1% (inactive),–
C[C@@H]1Cc2c(O)c(O)cc(O)c2C(=O)O1,27.3% (inactive),–
O=C(O)C(c1ccccc1)N1C(=O)/C(=C\c2ccc(-c3ccc(Br)cc3)o2)SC1=S (stereo unspecified),143% (inactive),–
C=CCN1C(=O)/C(=C/c2ccc(N(C)C)cc2)S/C1=N\c1nnc(CC)s1,61.5% (active),–
CN(C)c1cccc(C(=O)NNC(=S)NC2CC3CCC2C3)c1 (stereo unspecified),-1.9% (inactive),–
Nc1cc(=O)[nH]c(SCC(=O)N2N=C(c3ccc4ccccc4c3)CC2c2ccccc2)n1 (stereo unspecified),-0.7% (inactive),–
COc1cc2[nH]c(=S)nc(NCCCOC(C)C)c2cc1OC,-2.4% (inactive),–
COc1ccc(CC(=O)Nc2c3c(nn2-c2cccc(Cl)c2)CS(=O)(=O)C3)cc1,-2% (inactive),–
O=C(O)c1c(Cl)c(Cl)c(Cl)c(Cl)c1C(=O)N1CCOCC1,4.1% (inactive),–
O=C(NCCN1C(=O)S/C(=C\c2ccc(OC(F)F)cc2)C1=O)[C@@H]1CCCN1C(=O)c1cccs1,0.1% (inactive),–
COc1ccc2c(c1OC)C[N+]1([O-])CCc3cc4c(cc3C1C2)OCO4 (stereo unspecified),-1.5% (inactive),–
Cc1ccc(OCc2cc(C(=O)N(C)CC3CCOCC3)no2)cc1C,-2% (inactive),–
Cc1c(N2C(=O)/C(=C/c3ccccc3)SC2=S)c(=O)n(-c2ccccc2)n1C,-4.2% (inactive),–
CCN(CC)c1nc2c3c(nc4c(c3c1C#N)CC(=O)N4c1ccc(Cl)cc1)NC(C)=N2,16.3% (inactive),–
CCC(C)NC(=O)c1ccccc1NC(=O)COc1ccc(OC)cc1 (stereo unspecified),1% (inactive),–

Structure (SMILES),inhibition (at 20 µM),inhibition [1] [%]
O=C(O)c1ccc(-n2c(O)c(C=C3N=c4ccccc4=N3)sc2=S)cc1,33.3% (inactive),–
Cc1cc(C)n2nc(C(=O)N/N=C/c3ccco3)nc2n1,-0.3% (inactive),–
Cc1ccc2nc3c(c(Nc4cccc(O)c4)c2c1)CCC3,-1.7% (inactive),–
CC(CCc1ccccc1)NC(=O)CSc1cccc[n+]1[O-] (stereo unspecified),2.5% (inactive),–
Cc1ccc(N=C2NC(=O)/C(=C/c3cccn3C)S2)cc1C,2.1% (inactive),–
COC(=O)c1ccc(=O)c2nc3/c(=C/O)c(O)cc(=O)c3[nH]c12,56.3% (active),–
O=C(N/N=C/c1ccncc1)c1cc(C2CC2)nc2ccccc12,-0.8% (inactive),–
Cc1ccc(C(=O)/C=C/c2ccc(-c3ccccc3[N+](=O)[O-])o2)cc1,35.4% (inactive),–
COc1cc(/C=C2/C(=N)N3N=C(C(C)C)SC3=NC2=O)ccc1OS(=O)(=O)c1ccccc1,22.3% (inactive),–
COc1ccccc1N1C(C)=CC(=C(C#N)c2nc3ccccc3s2)C=C1C,26.5% (inactive),–
O=C(NC1CC2CCCC(C1)N2Cc1ccco1)NC12CC3CC(CC(C3)C1)C2 (stereo unspecified),0.1% (inactive),–
O=C1Nc2ccccc2OC1CC(=O)N1CCCC1 (stereo unspecified),-2.7% (inactive),–
COc1cc(/C=C2\C(=O)NN(c3ccc(C)cc3)C2=O)cc([N+](=O)[O-])c1O,38% (inactive),–
Cc1[nH]n(-c2ncc(-c3ccccc3)s2)c(=O)c1C(c1ccc(Cl)cc1)C(C#N)C#N (stereo unspecified),70.8% (active),–
C=CCOC(=O)c1cc(-c2ccc(/C=C3\C(=O)NC(=O)C(C#N)=C3C)o2)ccc1Cl,-2.1% (inactive),–
O=C(/C=C/c1ccco1)Nc1cccnc1Cl,7.4% (inactive),–
O=C(O)CCN1C(=O)/C(=C\c2ccc(-c3nc4ccccc4s3)o2)SC1=S,73.9% (active),–
Clc1ccccc1OCCN1CCC(Cc2ccccc2)CC1,-0.6% (inactive),–
COc1ccc(-n2c(C)cc(/C=C3\C(=N)N4N=C(CC(=O)N5CCOCC5)SC4=NC3=O)c2C)cc1,20.1% (inactive),–
Cc1c(N=C2N=C(NC(=O)Nc3ccc(Cl)cc3)c3ccccc32)c(=O)n(-c2ccccc2)n1C,137% (inactive),–
CCN1CCN(c2cc(N3CCN(C(=O)c4ccco4)CC3)c3c4c(onc24)-c2ccccc2C3=O)CC1,10.6% (inactive),–
C[n+]1ccc(/C=C/c2ccccc2O)c2ccccc21,1.2% (inactive),–
COc1cc2c(cc1NC(=O)CSc1ccc(C)cc1)oc1ccccc12,0.2% (inactive),–
COc1cc(N2CCCC2)c(OC)cc1/C=C1/NC(=S)NC1=O,121% (active),–

Structure (SMILES),inhibition (at 20 µM),inhibition [1] [%]
Cc1ccc(-c2csc3ncnc(SCC(=O)O)c23)cc1,0.9% (inactive),–
CCOc1cc(/C=C2/C(=O)ON=C2C)cc(Br)c1O,57.8% (active),51.8
COC(=O)/C(N=Nc1c(C)n(C)n(-c2ccccc2)c1=O)=C(\C)O,2.8% (inactive),–
N#C/C(=C/c1ccc(N2CCCCC2)cc1)c1cccc(F)c1,1.6% (inactive),–
Cc1ccc2nc(N/C(=N/S(=O)(=O)c3cccs3)c3ccccc3Cl)sc2c1,69.2% (active),–
CCS(=O)(=O)C1=NSC2=NC(=O)/C(=C\c3ccc(OC(=O)c4ccco4)c(OC)c3)C(=N)N21,20.4% (inactive),–
Cc1ccc(Cl)cc1N1CCN(S(=O)(=O)c2ccc3c(c2)NC(=O)C(C)C(=O)N3)CC1 (stereo unspecified),1.3% (inactive),–
CCCCCCCCCCCCCCCCn1cc[n+](C)c1,137% (inactive) and 70.3% (active),–
Cc1ccc(CSc2nnc(SCC(=O)N/N=C/C=C/c3ccco3)s2)cc1,46.7% (inactive),–
C(=N\NC1=Nc2cccc3cccc1c23)/c1ccccc1,20.5% (inactive),–
O=c1c(/C=N/O)c(Nc2ccccc2)nc2ccccn12,-2.7% (inactive),–
N#Cc1c(N)sc(=S)c2c1CCCCC2,50% (active),–
Cc1cc(C)n2nc(C(F)(F)F)c(-c3ccccc3)c2n1,0.5% (inactive),–
CCc1cc[n+](-c2nc3ccccc3nc2[N-]S(=O)(=O)c2ccc(Br)s2)cc1,96.6% (active),–
COC(=O)/C=c1/sc2nc3ccccc3n2c1=O,6.3% (inactive),–
COc1ccc(-c2csc(NC(=O)c3ccccc3F)n2)cc1,0.1% (inactive),–
O=C1NC(=S)S/C1=C/c1ccc(N2CCOCC2)o1,18.7% (inactive),–
Cc1ccc(/C=C2\SC(=S)N(/N=C/c3cc([N+](=O)[O-])ccc3O)C2=O)o1,82.2% (active),–
CN(C)c1ncnc(N(C)C)c1[N+](=O)[O-],-2.4% (inactive),–
Clc1ccc(/C=N/NC2=Nc3cccc4cccc2c34)cc1,43.5% (inactive),–
Cc1ccc(S(=O)(=O)N/N=C/c2cc([N+](=O)[O-])ccc2O)cc1[N+](=O)[O-],17.1% (inactive),–
O=C(NC(=S)NC1CCSC1=O)c1ccc([N+](=O)[O-])cc1 (stereo unspecified),-1.4% (inactive),–
C/C(=N\NC(=O)c1c[nH]c2ccccc12)c1ccc(C)o1,0.2% (inactive),–
COc1cccc2c1C(=O)C=C(C)C2=O,2.7% (inactive),–

Structure (SMILES),inhibition (at 20 µM),inhibition [1] [%]
C#CCn1c(-c2cccs2)nc2ccccc21,0% (inactive),–
C#CCOc1c(Br)cc(/C=C2/C(=O)ON=C2C)cc1OCC,4.2% (inactive),–
COc1ccc(CNC(=O)Oc2ccccc2)cc1Cl,-0.6% (inactive),–
CCOc1ccc(/C=c2\sc3nc(-c4ccco4)nn3c2=O)cc1OCC,21.5% (inactive),–
COc1ccccc1C(=O)N/C(=C/c1ccc(Br)cc1)C(=O)NCCO,7.1% (inactive),–
O=C1/C(=C/c2cccc(Br)c2)SC(=S)N1/N=C/c1cc([N+](=O)[O-])ccc1O,16.7% (inactive),–
CC1CCc2c(sc(Nc3nc4c(F)cccc4s3)c2C(N)=O)C1 (stereo unspecified),58.8% (active),–
CNc1ccc(Br)cc(C(=O)/C=C/c2ccc(Cl)cc2Cl)c1=O,61.5% (active),–
CC(C)(C)NC(=O)CSc1ccc(C(C)(C)C)cc1,-2.2% (inactive),–
C=CCCC(=O)N1CCC(n2nccc2NC(=O)CCCc2ccccc2)CC1,-2.2% (inactive),–
O=C(O)c1cc(-c2ccc(/C=c3\sc4nc5ccc(Br)cc5n4c3=O)o2)ccc1Cl,68.1% (active),–
Cc1ccc(NC(=O)CN2C(=O)S/C(=C/c3ccc(-c4cc(C(=O)O)ccc4C)o3)C2=O)cc1C,63.2% (inactive),35.6
O=C1c2cccc3c(N4CCCCC4)ccc(c23)C(=O)N1c1ccc(O)cc1,146% (inactive),–
CCCCOc1ccc(Cc2n[nH]c(=S)n2N)cc1,-3.5% (inactive),–
CCN(CC)c1ccc(/C=C(\C#N)c2ccccn2)cc1,19.5% (inactive),–
O=C(COc1ncnc2ccccc12)Nc1cc([N+](=O)[O-])ccc1Cl,-0.3% (inactive),–
COc1ccc(Cc2nc3ccc(C(=O)N(C)CCc4cnn(C)c4)cc3o2)cc1OC,0.7% (inactive),–
CCOC(=O)C1=C(COC(=O)C2(C)CC2(Cl)Cl)NC(=O)NC1c1ccccc1 (stereo unspecified),-1.7% (inactive),–
Nc1ccc2c(c1)C/C(=C/c1ccco1)C2=O,73.6% (active),–
Cc1ccccc1CSc1n[nH]c(NS(=O)(=O)c2ccccc2)n1,-0.6% (inactive),–
Cc1cc[n+](-c2[nH]c(=O)sc2/C=N/NC([S-])=Nc2ccccc2)cc1C,36% (inactive),–
N#Cc1cccc(NC(=O)CSc2ccccc2)c1,-0.6% (inactive),–
